Measured values: PubChem BioAssay

Assay: changes in parasitized red cell lysis, either direction – P. falciparum Indochina, OD700, 3 h, PSAC antagonist project, primary screen (AID 1156)
Conditions: P. falciparum-infected erythrocytes, osmotic lysis, higher = more signal, called active from +8 up or from −8 down

z-score, inactive:
CCOC(=O)C1=CC[C@@H](c2ccc(OC)cc2)N(S(=O)(=O)c2ccc(C)cc2)[C@H]1c1ccc(C)cc1 -0.715
CCOC(=O)C[C@H]1[C@H](OC(=O)Cc2ccc3c(c2)OCO3)[C@@H](NC(=O)c2ccc3ccccc3n2)c2cc(OCCCO)ccc2N1C(=O)Cc1ccc(OC)cc1 -0.997
CC(C)(C)N1CC=CC23O[C@@H]4C=CCOC(=O)[C@@H]4[C@H]2C(=O)N(CCO)[C@@H]3C1=O (stereo not given in full) 0.0221
CCOC(=O)C1=CC[C@@H](c2ccc(OC)cc2)N(S(=O)(=O)c2ccc(C)cc2)[C@H]1CC -1.07
COc1ccc(NN2C(C(O)c3ccc(I)cc3)C=CC3C(=O)N(C4CCCCC4)C(=O)C32)cc1 (stereo not given) -0.0985
C=CCOC(=O)[C@H]1[C@@H]2C(=O)O[C@@H](c3ccccc3)[C@@H](c3ccccc3)N2[C@@H](c2ccc(OCCOC(=O)[C@@H]3C[C@@H]4C(=O)N[C@@H](CCCC[N+](C)(C)C)C(=O)N4[C@@H]3c3ccc(O)cc3)cc2)[C@]12C(=O)Nc1ccc(I)cc12 5.53
Cc1ccc(S[C@]2(C(=O)NCc3ccccc3)CC(=O)N(Cc3ccccc3C(F)(F)F)[C@@H]2c2ccc(CO)cc2)cc1 -1.37
CC(C)=CCCC(C)=CC(O)C1C=CC2C(=O)NC(=O)C2N1Nc1ccccn1 (stereo not given) -0.725
O=C1O[C@H](c2ccccc2)[C@H](c2ccccc2)N2[C@H]1[C@@H](C(=O)O)[C@]1(C(=O)Nc3ccc(C#CCCO)cc31)[C@H]2c1ccc(OCCO)cc1 0.232
C=CCN1C(=O)[C@@]2(O[C@@H](CCn3cc([C@H](O)c4ccccc4)nn3)[C@H]([Si](C)(C)c3ccc(OC)cc3)[C@H]2C)c2cc(N3C(=O)c4cccc5cccc3c45)ccc21 0.519
NC(=O)NCC#Cc1ccc2c(c1)[C@]1(C(=O)N2)[C@H](c2ccc(OCCO)cc2)N2[C@H](c3ccccc3)[C@H](c3ccccc3)OC(=O)[C@H]2[C@@H]1C(=O)O 0.623
CO[C@H]1O[C@H](CO)[C@@H](OC(=O)Nc2ccc3c(c2)OCO3)[C@H](OC(=O)Nc2ccccc2-c2ccccc2)[C@H]1OC(=O)Nc1ccccc1-c1ccccc1 -0.124
CC1CC/C=C\[C@H]2OC34C=CCN(c5ccc6ccccc6c5)C(=O)[C@H]3N(C(C)CO)C(=O)[C@@H]4C2C(=O)O1 (stereo not given in full) 0.927
COC(=O)[C@@]1(Cc2ccc(OC)cc2)[C@H]2c3cc(C(=O)N4CCCC4)n(Cc4ccc(C(F)(F)F)nc4)c3C[C@H]2CN1C(=O)c1ccccc1 0.746
Cc1ccc(C(C)CC(O)C2C=CC3C(=O)N(C)C(=O)C3N2Nc2ccccc2)o1 (stereo not given) 0.684
C=CC[C@@]1(C(=O)N(C)C)N=C(c2ccc(OCCCO)cc2)O[C@@H]1c1ccccc1CN=[N+]=[N-] 1.93
COC(=O)[C@@]1(Cc2ccccc2)[C@H]2c3cc(C(=O)N4CCCC4)n(Cc4ccc(OC)c(OC)c4)c3C[C@H]2CN1C(=O)c1ccccc1 2.24
N#Cc1ccc(NN2C(C(O)C3CC=CCC3)C=CC3C(=O)N(c4ccccc4)C(=O)C32)cc1 (stereo not given) 0.889
C=C(C)[C@@H]1CC=C(C(O)C2C=CC3C(=O)N(c4ccccc4)C(=O)C3N2Nc2ccc([N+](=O)[O-])cc2)CC1 (stereo not given in full) 1.34
COc1ccc([Si](C)(C)[C@H]2[C@H](CCO)O[C@@]3(C(=O)N(Cc4cccc(N(C=O)c5ccccc5)c4)c4ccccc43)[C@@H]2C)cc1 1.1
CCCCC(O)C1C=CC2C(=O)N(c3ccccc3)C(=O)C2N1Nc1ccc([N+](=O)[O-])cc1 (stereo not given) 0.371
COc1ccc([Si](C)(C)[C@@H]2[C@@H](CC(=O)N3CCC[C@H]3CO)O[C@]3(C(=O)N(Cc4ccc(N5CCOC5=O)cc4)c4ccccc43)[C@H]2C)cc1 -1.52
CC(C)NC(=O)[C@@H]1c2ccccc2C(=O)N(Cc2ccccc2C(F)(F)F)[C@H]1c1ccc(CO)cc1 1.32
CCCCCC1=C2CNC(Cc3ccccc3)(C(=O)OC)C=C2C(C)C1=O (stereo not given) 1.04
CN(C)c1ccc(C(O)C2C=CC3C(=O)N(Cc4ccccc4)C(=O)C3N2n2cnnc2)cc1 (stereo not given) 0.747
